Source: PubChem BioAssay
Rows were chosen to be rich in hits. Some 4.1% of all compounds tested hit in one or more screens of this group.
hcDAF12 agonist: H. contortus DAF-12 activation, primary screen | HEK293 hcDAF-12 lit1-tk-luc reporter, luminescence; 0% DMSO, 100% Δ7-dafachronic acid | activation, % at 6.8 µM | 370,000 tested, 1.4% active | AID 652067;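 active means activation above the mean of all tested compounds plus 3 SD, cut at about 5.5% in these data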;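 further: 100% = response to 3 µM Δ7-dafachronic acid high control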
hgDAF12 agonist: activates the H. glycines DAF-12 receptor ligand-binding domain; activation, % at 6.8 µM; 370,000 tested, 1.8% active; HEK293 GAL4-hgDAF12 UAS-luciferase reporter, agonist luminescence; normalized to butyrate control;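 active means activation above a cutoff set at the mean of all screened compounds plus 3 SD, cut at about 10% in these data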;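 further: 0% = DMSO wells and 100% = sodium butyrate wells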
DAX1 inh-1: DAX1 (NR0B1) inhibition, primary screen | 370,000 tested, 1.1% active | inhibition, % at 6.8 µM | HEK293T StAR-luciferase reporter, SF-1/DAX-1 repression relief | AID 652010;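 active means inhibition above the mean over all tested compounds plus 3 SD, cut at about 3.6% in these data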;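 further: 0% = DAX-1 cells with DMSO and 100% = cells lacking DAX-1 with DMSO; higher inhibition means more luminescence from relief of DAX-1 repression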
ssDAF-12 act: S. stercoralis DAF-12 activation, primary screen. HEK293 ssDAF-12/GRIP1 lit1-tk-luc reporter, luminescence; % of 3 µM dafachronic acid response. activation, % at 6.8 µM. 370,000 tested, 1% active;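 active means activation above the mean over all tested compounds plus 3 SD, cut at about 0.9% in these data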;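 further: 0% = DMSO-only wells and 100% = 3 µM delta7-dafachronic acid wells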
DAX1 inh-2: NR0B1 (DAX1) inhibition | HEK293 Gal4-DAX1 luciferase reporter, luminescence | P51843 | AID 504766 | 340,000 tested, 0.99% active | inhibition, % at 6.75 µM;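 active means inhibition above the mean over all tested compounds plus 3 SD, cut at about 4.2% in these data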;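 further: 0% = DAX1-transfected cells with DMSO and 100% = empty-vector control cells with DMSO; inhibition shows as a rise in luminescence from relieved DAX1 repression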
Target sequence (P51843 207-470 limits assumed): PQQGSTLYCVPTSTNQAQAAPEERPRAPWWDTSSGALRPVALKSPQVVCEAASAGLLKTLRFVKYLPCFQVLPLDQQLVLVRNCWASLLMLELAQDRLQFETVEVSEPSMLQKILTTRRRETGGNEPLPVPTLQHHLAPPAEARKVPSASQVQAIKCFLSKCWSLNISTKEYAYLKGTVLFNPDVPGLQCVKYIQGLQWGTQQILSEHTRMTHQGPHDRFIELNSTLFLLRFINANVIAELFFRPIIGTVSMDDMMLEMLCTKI
DAX1 inh confirm: confirmation of human DAX1 (NR0B1) inhibitors. shares compounds with DAX1 inh-1. HEK293T StAR-promoter luciferase reporter, SF-1/DAX-1 repression. inhibition, % at 6.8 µM. 2,400 tested, 87% active;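 active means inhibition above the average of every tested compound plus 3 SD, cut at about 3.8% in these data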;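 further: 0% = DAX-1 cells with DMSO and 100% = no DAX-1 control cells with DMSO; active compounds raise luminescence by relieving repression of the StAR reporter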
SF1 AF2mut Luc: nonselective inhibitor or artifact in SF-1 mutant DAX1 counter-screen. 2,400 tested, 78% active. shares compounds with DAX1 inh-1. HEK293 StAR-luciferase, SF-1 AF2 mutant, luminescence. inhibition, % at 6.8 µM;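 active means inhibition above the mean of all tested compounds plus 3 SD, cut at about 3% in these data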;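 further: 0% = DAX-1 transfected cells with DMSO and 100% = cells without DAX-1 with DMSO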
LXRb hcDAF ctr: LXR-beta agonism as hcDAF-12 counter-screen. shares compounds with hcDAF12 agonist. HEK293 Gal4-LXR tk-luc reporter, luminescence, 24 h; normalized: DMSO 0%, positive control 100%. activation, % at 6.8 µM. 3,400 tested, under 10 active. AID 743027;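 active means mean percent activation of the reporter above a cutoff set as the average over tested compounds plus their standard deviation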
hcDAF12 conf: hcDAF-12 agonism, confirmation assay; shares compounds with hcDAF12 agonist; HEK293 hcDAF-12 lit1-tk-luc reporter, luminescence; % of Δ7-dafachronic acid response; activation, % at 6.8 µM; 3,400 tested, 61% active; AID 743032;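 active means mean activation across triplicate tests above the threshold derived from the earlier primary screen, cut at about 5.5% in these data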;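 further: 0% = DMSO only wells and 100% = 3 µM Δ7-dafachronic acid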
hgDAF12 ag: confirmation of H. glycines DAF-12 agonists | shares compounds with hgDAF12 agonist | HEK293 GAL4-hgDAF12 luciferase reporter, agonist mode; percent of butyrate response | activation, % at 6.8 µM | 3,300 tested, 80% active | AID 743050;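 active means mean activation over triplicate wells above the hit cutoff derived from the earlier primary screen, cut at about 11% in these data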;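 further: 0% = DMSO low control and 100% = 2 mM sodium butyrate high control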
LXR ag 2: counter-screen for DAF-12 agonists: agonists of human LXR-beta. shares compounds with hgDAF12 agonist. HEK293 Gal4-LXR luciferase reporter, 24 h. activation, % at 6.8 µM. 3,300 tested, under 10 active. AID 743051;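 active means mean activation of the triplicate above a set limit carried over from the primary screen, none filed active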
An asterisk follows results filed as active; · = not tested or not shown.

SMILES	hcDAF12 agonist	hgDAF12 agonist	DAX1 inh-1	ssDAF-12 act	DAX1 inh-2	DAX1 inh confirm	SF1 AF2mut Luc	LXRb hcDAF ctr	hcDAF12 conf	hgDAF12 ag	LXR ag 2
COC(=O)C1=C(C)N(C)C(=NCc2cc(OC)c(OC)c(OC)c2)NC1c1cccc(Cl)c1 (configuration not stated)	-1	-2	0	-1	·	·	·	·	·	·	·
CSCCC(=O)N1CCC(n2nccc2NC(=O)c2ccc3c(c2)OCO3)CC1	2	23*	6.3*	0	3	6.3*	5.7*	·	·	16*	0
O=C(O)CC/C(=N/NC(=O)c1cccs1)c1ccccc1	9.6*	14*	5.8*	1	3	3.8*	3.3*	0	2	11*	0
N#C/C(=N\Nc1ccc(Cl)cc1)C(=N)N1CCCCCC1	5	18*	7.6*	0	10*	22*	8.8*	·	·	24*	1
COc1ccccc1NC(=S)N/N=C/c1ccc(O)cc1	6.1*	19*	5.5*	-1	1	16*	8.4*	·	·	20*	1
CCn1cnc2cc(NCc3nc4ccccc4n3Cc3ccccc3)ccc21	-1	-2	0	-2	1	·	·	·	·	·	·
CCNC(=O)C1(C)CCCN(C(=O)c2nc3ccccc3s2)C1 (configuration not stated)	-2	-1	0	-1	·	·	·	·	·	·	·
